Experimental data as given in the supplement of paper PMC8285479.
Where a name gives a salt, the structure may show the parent alone. ± gives the standard deviation of the averaged measurements. Over roughly 1,900 compounds, “normalised cell viability (NPI; 0 = phenylarsine oxide control, 1 = DMSO control)” has its median near 1; the lowest 2% begin near 0.039. The sample holds the lowest values, similar compounds and a random draw of the others, so the mix is not that of the screen.

System: NCI-H1944
Assay: normalised cell viability (NPI; 0 = phenylarsine oxide control, 1 = DMSO control) (fraction of DMSO control); NCI-H1944 is a non-small cell lung cancer line; higher = more viable cells (less compound toxicity)
Settings: 6 days
[1] = glucocorticoid arm: hydrocortisone 2.75 uM co-treatment, compound 1 µM
[2] = glucocorticoid arm: hydrocortisone 2.75 uM co-treatment, compound 5 µM
[3] = glucocorticoid arm: hydrocortisone 2.75 uM pre-treated 2 days and continued, compound 1 µM
[4] = glucocorticoid arm: hydrocortisone 2.75 uM pre-treated 2 days and continued, compound 5 µM
[5] = glucocorticoid arm: vehicle, compound 1 µM
[6] = glucocorticoid arm: vehicle, compound 5 µM
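Also: CTB read-out in 384-well plates, triplicate wells, NPI normalised per plate against 1 µM phenylarsine oxide (0) and 0.1% DMSO (1) controls.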

Row | Structure (SMILES) | normalised cell viability [1] | normalised cell viability [2] | normalised cell viability [3] | normalised cell viability [4] | normalised cell viability [5] | normalised cell viability [6]
1 | Clc1ccc(C(c2ccc(Cl)cc2)[n+]2ccn(CC(OCc3ccc(Cl)cc3Cl)c3ccc(Cl)cc3Cl)c2)cc1 (configuration not stated) [Calmidazolium chloride] | 0.974 ± 0.035 | 0.00138 ± 0.00076 | 0.993 ± 0.012 | -0.000224 ± 0.0015 | 1.002 ± 0.0072 | 0.00119 ± 0.00017
2 | CN(CC[C@@H](Oc1ccc(C(F)(F)F)cc1)c1ccccc1)CC(=O)[O-].[Li+] | 0.992 ± 0.0046 | 0.989 ± 0.011 | 0.99 ± 0.014 | 0.998 ± 0.018 | 0.979 ± 0.016 | 0.9777 ± 0.0035
3 | NCCC[C@](N)(C(=O)O)C(F)F (racemic) [DL-alpha-Difluoromethylornithine hydrochloride] | 0.9853 ± 0.0063 | 0.923 ± 0.021 | 0.9873 ± 0.0064 | 0.932 ± 0.011 | 0.9863 ± 0.0055 | 0.9817 ± 0.0032
4 | O=C(CCCN1C(=O)c2cccc3cccc(c23)C1=O)NO [Nullscript] | 0.981 ± 0.011 | 0.961 ± 0.029 | 1 ± 0.012 | 0.987 ± 0.018 | 1 ± 0.0082 | 1.01 ± 0.014
5 | c1cc(CN2CCCNCCNCCCNCC2)ccc1CN1CCCNCCNCCCNCC1 [Plerixafor] | 1 ± 0.018 | 1 ± 0.017 | 1.01 ± 0.011 | 0.996 ± 0.016 | 1.006 ± 0.0063 | 1.01 ± 0.013
6 | CNCc1ccc(-c2[nH]c3cc(F)cc4c3c2CCNC4=O)cc1 | 0.982 ± 0.0036 | 1 ± 0.071 | 0.968 ± 0.0095 | 1.01 ± 0.022 | 0.989 ± 0.013 | 0.948 ± 0.022
7 | CCCCc1nc2cc(/C=C/C(=O)NO)ccc2n1CCN(CC)CC [Pracinostat (SB939)] | 0.9753 ± 0.004 | 0.00959 ± 0.0058 | 1 ± 0.0095 | 0.0658 ± 0.0071 | 0.686 ± 0.077 | 0.000852 ± 0.0004
8 | Nc1ncnc2c1c(-c1cccc(OCc3ccccc3)c1)cn2C1CC(CN2CCC2)C1 (configuration not stated) | 0.457 ± 0.025 | 0.366 ± 0.021 | 0.596 ± 0.0046 | 0.436 ± 0.062 | 0.939 ± 0.013 | 0.776 ± 0.039
9 | O=C(NCCO)c1ccc2c(c1)nc(Nc1cccc(Cl)c1)c1ccncc12 [CK2 Inhibitor 2] | 1.02 ± 0.022 | 0.854 ± 0.028 | 1.03 ± 0.015 | 1.07 ± 0.021 | 1.001 ± 0.0081 | 0.567 ± 0.033
10 | COc1cccc2c1C(=O)c1c(O)c3c(c(O)c1C2=O)C[C@@](O)(C(=O)CO)C[C@@H]3O[C@H]1C[C@H](N)[C@H](O)[C@H](C)O1 [Doxorubicin hydrochloride; 4'-Epiadriamycin; Doxorubicin HCl] | 0.454 ± 0.36 | 0.288 ± 0.3 | 0.754 ± 0.26 | 0.484 ± 0.48 | 0.178 ± 0.17 | 0.129 ± 0.14
11 | CC(=O)[C@]1(O)Cc2c(O)c3c(c(O)c2[C@@H](O[C@H]2C[C@H](N)[C@H](O)[C@H](C)O2)C1)C(=O)c1ccccc1C3=O [Idarubicin hydrochloride; Idarubicin; 4-DMD HCl] | 0.0183 ± 0.0037 | 1.06 ± 0.026 | 0.0494 ± 0.0094 | 1.033 ± 0.0058 | 0.00163 ± 0.00068 | 1.006 ± 0.0075
12 | COc1cccc2c1C(=O)c1c(O)c3c(c(O)c1C2=O)C[C@@](O)(C(C)=O)C[C@@H]3O[C@H]1C[C@H](N)[C@H](O)[C@H](C)O1 [Daunorubicin hydrochloride; Daunorubicin HCl] | 0.0398 ± 0.0066 | 1.05 ± 0.011 | 0.587 ± 0.027 | 1.013 ± 0.0058 | 0.0031 ± 0.0017 | 1.007 ± 0.0058
13 | CCCCC(=O)OCC(=O)[C@]1(O)Cc2c(O)c3c(c(O)c2[C@@H](O[C@H]2C[C@H](NC(=O)C(F)(F)F)[C@H](O)[C@H](C)O2)C1)C(=O)c1c(OC)cccc1C3=O [Valrubicin] | 0.665 ± 0.04 | 0.868 ± 0.016 | 0.973 ± 0.016 | 0.982 ± 0.017 | 0.228 ± 0.017 | 0.374 ± 0.0045
14 | CC(=O)[C@]1(O)Cc2c(O)c3c(c(O)c2[C@@H](O[C@H]2C[C@H](N)[C@H](O)[C@H](C)O2)C1)C(=O)c1ccccc1C3=O [Idarubicin hydrochloride] | 0.00497 ± 0.00094 | 0.0017 ± 0.0005 | 0.00532 ± 0.0009 | 0.024 ± 0.0063 | 0.00471 ± 0.00071 | 0.00231 ± 0.00037
15 | NC(CCCP(=O)(O)O)C(=O)O (racemic) [(±)-2-Amino-5-phosphonopentanoic acid] | 0.987 ± 0.0072 | 0.9967 ± 0.0031 | 0.9907 ± 0.0083 | 0.993 ± 0.0028 | 0.98 ± 0.0056 | 0.9857 ± 0.0098
16 | N[C@@H](CCC(=O)N[C@@H](CSN=O)C(=O)NCC(=O)O)C(=O)O [S-Nitrosoglutathione] | 1.003 ± 0.0058 | 1.02 ± 0.025 | 1.02 | 1.04 ± 0.064 | 0.9933 ± 0.0035 | 1 ± 0.014
17 | c1ccc2c(c1)CC(N1CCN(c3cccc4c3OCCO4)CC1)C2 | 0.988 ± 0.019 | 0.9857 ± 0.0084 | 0.995 ± 0.015 | 1.03 ± 0.081 | 1.003 ± 0.0058 | 1.02 ± 0.011
18 | Nc1nccc2c1ncn2[C@@H]1O[C@H](CO)[C@@H](O)[C@H]1O [3-deazaadenosine] | 0.989 ± 0.0099 | 0.973 ± 0.025 | 0.996 ± 0.012 | 0.981 ± 0.011 | 0.9687 ± 0.0035 | 0.968 ± 0.0062
19 | O=C(c1ccc(Nc2nccc(-c3cc4ccccc4s3)n2)cc1)N1CCC(N2CCCC2)CC1 [IKK-16 (IKK Inhibitor VII)] | 0.901 ± 0.0072 | 0.626 ± 0.03 | 0.913 ± 0.015 | 0.837 ± 0.021 | 0.9453 ± 0.0065 | 0.0503 ± 0.008
20 | CNCC[C@H](Oc1cccc2ccccc12)c1cccs1 [Duloxetine HCl] | 0.9993 ± 0.0011 | 0.9847 ± 0.0032 | 1.01 ± 0.018 | 0.98 ± 0.015 | 0.999 ± 0.0095 | 0.9923 ± 0.0083
21 | C[n+]1cc2c3c(ccc2c2ccc4cc5c(cc4c21)OCO5)OCO3 [Sanguinarine chloride] | 1.04 ± 0.011 | -0.0014 ± 0.001 | 0.903 ± 0.2 | -0.00109 ± 0.00052 | 0.983 ± 0.037 | -0.000203 ± 0.00043
22 | Cc1ccccc1CNc1ncnc2c1ncn2[C@@H]1O[C@H](CO)[C@@H](O)[C@H]1O [Metrifudil] | 1.01 ± 0.011 | 1.03 ± 0.017 | 1.02 | 1.04 ± 0.071 | 0.996 ± 0.004 | 1.001 ± 0.0085
